This note sets out measurements from PubChem BioAssay (Tox21).

Unmarked numbers belong to inactive results. Records with an inconclusive call do not appear. Active and inactive are the calls of the source. Unless noted, the call rests on the fitted dose curve; in most records, active means well fitted curve in the direction sought with a large enough effect in the repeat runs; inconclusive means weak or mixed curves; inactive means no such curve, though single readings can be large; an effect the other way counts as inactive or inconclusive.

Assay [1] can be described thus: A CellTox Green Cytotoxicity Assay to monitor cytotoxicity in HEK293 cells - 32 hour (AID 1224881). Further: nearly all actives have a fitted effect of over 40% in size. Further: potency means the concentration at half of the fitted maximal effect. In outline: (§1)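 Each value comes from one timepoint of a single continuous run in which HEK293 cells with CellTox Green were exposed to compound for up to 40 h at 37 C, dye fluorescence rising with cell death.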
The nature of assay [2]: A CellTox Green Cytotoxicity Assay to monitor cytotoxicity in HepG2 cells - 0 hour (AID 1224882). Further: nearly all actives have a fitted effect of over 35% in size. Further: potency means the concentration at half of the fitted maximal effect. The method in brief: (§2)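 Continuous culture of HepG2 cells with a membrane-impermeant DNA dye; rising fluorescence marks dead cells. Compound exposure lasted up to 40 h at 37 C, with reads every 8 h from 0 h.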
Assay [3] is described as follows: A CellTox Green Cytotoxicity Assay to monitor cytotoxicity in HEK293 cells - 8 hour (AID 1224884). Further: nearly all actives have a fitted effect of over 35% in size. Further: potency means the concentration at half of the fitted maximal effect. The method in brief: as §1
Assay [4] can be described thus: qHTS RealTime-Glo MT Cell Viability Assay in HepG2 cells - 16 hour (AID 1224885). Further: nearly all actives have a fitted effect of over 50% in size. In outline:
(§3)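 Compound treatment began 5 h after plating HepG2 cells (600/well) with NanoLuc luciferase and prosubstrate. Plates stayed at 37 C for 40 h; luminescence was captured at six time points, 0 h through 40 h.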
Background: In qHTS, concentration-response curves come from the screen itself.

Assay [5] is described as follows: A CellTox Green Cytotoxicity Assay to monitor cytotoxicity in HEK293 cells - 16 hour (AID 1224888). Further: nearly all actives have a fitted effect of over 35% in size. Further: potency means the concentration at half of the fitted maximal effect. The method in brief: as §1
A short description of assay [6]: qHTS RealTime-Glo MT Cell Viability Assay in HepG2 cells - 0 hour (AID 1224889). Further: nearly all actives have a fitted effect of over 50% in size. In outline:
as §3

Assay [7] is described as follows: A CellTox Green Cytotoxicity Assay to monitor cytotoxicity in HepG2 cells - 8 hour (AID 1224890). Further: nearly all actives have a fitted effect of over 45% in size. Further: potency means the concentration at half of the fitted maximal effect. The method in brief:
as §2

A short description of assay [8]: qHTS assay to identify small molecule antagonists of the estrogen receptor alpha (ER-alpha) signaling pathway using the BG1 cell line in the presence of 0.1 nM 17-beta-estradiol - cell viability counter screen (AID 1259241). Further: nearly all actives have a fitted effect of over 40% in size. The method in brief: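 VM7Luc4E2 cells (endogenous ER-alpha, 4×ERE-luciferase), hormone-starved 5 days in charcoal-stripped FBS, were treated with compounds plus 0.1 nM 17beta-estradiol for 22 hr at 37C; viability read in same wells as CellTiter-Fluor live-cell protease fluorescence.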

Assay [9] is described as follows: qHTS assay to identify small molecule antagonists of the androgen receptor (AR) signaling pathway using the MDA cell line in the presence of 0.5 nM R1881 - cell viability counter screen (AID 1259242). Further: nearly all actives have a fitted effect of over 45% in size. In outline:
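Fluorescence from CellTiter-Fluor, which reports protease activity of live cells, was read 30 min after reagent addition to MDA-kb2 cells that had been incubated 16 hr with compound and 0.5 nM R1881.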

Assay [10] addresses Androgen receptor (Homo sapiens) (UniProt P10275). Briefly: qHTS assay to identify small molecule antagonists of the androgen receptor (AR) signaling pathway using the MDA cell line in the presence of 0.5 nM R1881 (AID 1259243). Further: nearly all actives have a fitted effect of over 50% in size. In outline:
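Inhibition of R1881 (0.5 nM final) induced reporter signal was measured in human MDA-kb2 cells; note the MMTV promoter also responds to GR. Exposure lasted 16 hr at 37C.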

The target in assay [11] is Estrogen receptor (Homo sapiens) (UniProt P03372). Briefly: qHTS assay to identify small molecule antagonists of the estrogen receptor alpha (ER-alpha) signaling pathway using the BG1 cell line in the presence of 0.1 nM 17-beta-estradiol (AID 1259244). Further: nearly all actives have a fitted effect of over 50% in size. Further: potency means the concentration at half of the fitted maximal effect. In outline: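 Quantitative high-throughput screen in VM7Luc4E2 cells: compound plus 0.1 nM E2 (final), 22 h, 37C, 5% CO2; ONE-Glo added, 30 min room temperature, luminescence measured.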

The nature of assay [12]: qHTS assay to identify small molecule HDAC inhibitors (AID 1259364). Further: top concentration of the series differs between compounds; nearly all actives have a fitted effect of over 45% in size. In outline:
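Endogenous HDAC class I/II activity was measured in wild-type HCT-116 cells by HDAC-Glo luminescence after 2 h compound treatment.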

Assay [13] can be described thus: qHTS assay to identify small molecule HDAC inhibitors - cell viability counter screen (AID 1259365). In outline: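 Wild-type HCT-116 cells were seeded at 1,500 per well, incubated overnight at 37 C, then exposed to compounds in DMSO for 2hr. Viability was read by CellTiter-Glo luminescence after 30min at room temperature.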
Assay [14] is described as follows: qHTS assay to identify small molecule agonists of the sonic hedgehog signaling (Shh) pathway - cell viability counter screen (AID 1259366). Further: nearly all actives have a fitted effect of over 50% in size. The method in brief:
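NIH/3T3-derived 3T3 Gli1-Luc cells (stable Gli1-responsive firefly luciferase reporter) were seeded, rested 4 hr at 37 C/5% CO2, then exposed to compounds in DMSO for 24 hr; viability was read by CellTiter-Fluor fluorescence in the same wells.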

A short description of assay [15]: qHTS assay to identify small molecule antagonists of the sonic hedgehog signaling (Shh) pathway - cell viability counter screen (AID 1259367). Further: nearly all actives have a fitted effect of over 55% in size. Further: potency means the concentration at half of the fitted maximal effect. In outline: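 Seed 3T3 Gli1-Luc cells at 2,000 per well; incubate 4 hr; add compound in DMSO, then conditioned medium; incubate at 37C with 5% CO2; add CellTiter-Fluor after 23 hr; read fluorescence 1 hr later.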
Assay [16] is described as follows: qHTS assay to identify small molecule agonists of the sonic hedgehog signaling (Shh) pathway (AID 1259368; calls by dose curve; further: series mostly up to about 92 µM; nearly all actives have a fitted effect of over 15% in size). In outline: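 Luminescent signal was taken as a measure of Gli1-controlled luciferase expression in stably transfected NIH/3T3-derived cells that had been treated for 24 hr with compounds delivered in DMSO.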
The nature of assay [17]: qHTS RealTime-Glo MT Cell Viability Assay in HEK293 cells - 8 hour (AID 1224887). Further: nearly all actives have a fitted effect of over 50% in size. Further: potency means the concentration at half of the fitted maximal effect. In outline: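 qHTS format; HEK293 cells with NanoLuc/prosubstrate reagent, 37 C/5% CO2 for 5 h pre-dosing; compounds 23 nL in DMSO; luminescence at each time point reflects viable cells.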
The nature of assay [18]: qHTS assay to identify small molecule phospholipidosis (PLD) inducers (AID 1259344; active means well fitted curve in the direction sought with a large enough effect; an effect the other way counts as inactive or inconclusive). In outline: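 Quantitative HTS in HepG2: compound plus LipidTOX Red dye for 24 h, paraformaldehyde fixation with Hoechst 33342, widefield high-content imaging; amiodarone as positive and DMSO as negative control.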
Assay [19] is described as follows: qHTS RealTime-Glo MT Cell Viability Assay in HEK293 cells - 24 hour (AID 1224886). Further: nearly all actives have a fitted effect of over 50% in size. Further: potency means the concentration at half of the fitted maximal effect. The method in brief: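 Quantitative high-throughput screen of the Tox21 10K library in HEK293: cells and RealTime-Glo reagents plated together, compound added at 5 h, luminescence monitored through 40 h at 37 C.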

Chain of Estrogen receptor (Homo sapiens) (P03372 whole entry, looked up): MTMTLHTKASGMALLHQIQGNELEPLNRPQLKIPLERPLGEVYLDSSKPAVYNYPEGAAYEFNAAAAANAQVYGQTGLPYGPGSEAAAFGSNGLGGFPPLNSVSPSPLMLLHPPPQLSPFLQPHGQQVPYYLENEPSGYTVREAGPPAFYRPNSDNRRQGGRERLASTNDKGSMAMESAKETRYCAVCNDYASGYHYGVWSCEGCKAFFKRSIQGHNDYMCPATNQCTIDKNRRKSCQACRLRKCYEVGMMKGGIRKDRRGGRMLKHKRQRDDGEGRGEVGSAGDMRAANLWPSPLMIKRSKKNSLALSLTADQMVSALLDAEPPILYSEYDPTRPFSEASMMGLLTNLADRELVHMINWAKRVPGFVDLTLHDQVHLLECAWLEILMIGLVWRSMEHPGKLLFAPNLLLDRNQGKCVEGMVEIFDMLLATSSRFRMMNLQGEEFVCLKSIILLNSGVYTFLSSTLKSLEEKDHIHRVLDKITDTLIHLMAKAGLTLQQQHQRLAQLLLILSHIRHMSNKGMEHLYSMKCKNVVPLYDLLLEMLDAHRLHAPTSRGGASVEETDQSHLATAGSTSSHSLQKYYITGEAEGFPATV
Chain of Androgen receptor (Homo sapiens) (P10275 whole entry, looked up): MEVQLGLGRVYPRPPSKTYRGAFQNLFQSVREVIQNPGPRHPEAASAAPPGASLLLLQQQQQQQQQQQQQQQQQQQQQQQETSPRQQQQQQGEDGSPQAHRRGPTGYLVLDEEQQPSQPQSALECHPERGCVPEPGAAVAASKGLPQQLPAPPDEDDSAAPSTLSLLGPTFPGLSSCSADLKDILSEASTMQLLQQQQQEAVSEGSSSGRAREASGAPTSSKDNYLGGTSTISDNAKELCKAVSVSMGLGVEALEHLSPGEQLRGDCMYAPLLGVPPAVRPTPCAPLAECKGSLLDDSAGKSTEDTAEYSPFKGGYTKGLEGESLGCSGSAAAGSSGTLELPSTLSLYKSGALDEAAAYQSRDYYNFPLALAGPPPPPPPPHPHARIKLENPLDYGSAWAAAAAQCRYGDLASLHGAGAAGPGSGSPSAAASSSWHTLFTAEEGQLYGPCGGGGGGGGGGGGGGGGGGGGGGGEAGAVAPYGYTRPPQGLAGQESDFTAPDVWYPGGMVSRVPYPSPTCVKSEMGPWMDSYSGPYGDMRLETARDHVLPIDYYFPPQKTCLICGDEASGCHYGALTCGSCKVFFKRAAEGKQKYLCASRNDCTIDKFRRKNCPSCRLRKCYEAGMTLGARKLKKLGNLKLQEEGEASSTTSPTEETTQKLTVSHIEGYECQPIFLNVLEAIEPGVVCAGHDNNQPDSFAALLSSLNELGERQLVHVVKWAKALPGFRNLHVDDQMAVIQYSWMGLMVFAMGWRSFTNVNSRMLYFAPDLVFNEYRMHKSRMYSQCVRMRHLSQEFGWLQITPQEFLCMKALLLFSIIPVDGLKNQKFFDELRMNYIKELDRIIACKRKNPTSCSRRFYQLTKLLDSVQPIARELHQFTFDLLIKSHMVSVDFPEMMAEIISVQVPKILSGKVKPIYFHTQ

Regarding `COC(=O)[C@H]1[C@H]2C[C@@H]3c4[nH]c5cc(OC)ccc5c4CCN3C[C@H]2C[C@@H](OC(=O)/C=C/c2ccc(O)c(OC)c2)[C@@H]1OC`, the Potency was 19 µM (active) in assay [1]; 26.8 µM (active) in assay [2]; 19 µM (active) in [3]; 16.9 µM (active) in assay [5]; 26.8 µM (active) in assay [7]. The Potency entry in assay [4], in assay [6], in [8], in [9], in [10] and in assay [11] was “inactive” in each case. In addition, the Potency entry in assay [12], in assay [13], in assay [14], in assay [15] and in [16] was “inactive” each time.
In the case of `C/C=C(/C(=C/C)c1ccc(O)cc1)c1ccc(O)cc1`, the Potency result in [1], in assay [2], in assay [3], in assay [4], in assay [17] and in assay [5] was “inactive” throughout. For the same compound, the Potency result in assay [9], in assay [11], in assay [18], in assay [12], in assay [13] and in assay [14] was “inactive” throughout. Moreover, the Potency result in assay [16] is “inactive”. Besides, the Potency in assay [7] is 15.1 µM (active).
In the case of `O=C(CCc1ccc(O)cc1)c1c(O)cc(O)cc1O`, the Potency entry in assay [1], in assay [2], in [4], in [5], in assay [7] and in assay [8] was “inactive” each time. Besides, the Potency result in assay [9], in assay [11], in assay [12], in assay [13], in assay [14] and in assay [15] was “inactive” in each case. Moreover, in assay [16], the Potency result is “inactive”. The Potency is 39.8 µM (active) in [19] and 25.1 µM (active) in assay [17].
`CCOC(=O)c1ccc(C#Cc2ccc3c(c2)C(C)(C)CCS3)nc1`: the Potency result in [1], in assay [2], in assay [3], in assay [4], in assay [5] and in [6] was “inactive” in each case. In addition, the Potency result in assay [7], in assay [8], in [9], in assay [18], in assay [12] and in assay [13] was “inactive” in each case. The Potency entry in assay [14], in [15] and in assay [16] was “inactive” in each case.
Consider `O=C(O)C[C@H](NC(=O)OCc1ccccc1)C(=O)O`, for which the Potency result in assay [1], in assay [2], in assay [4], in assay [19], in assay [17] and in assay [5] was “inactive” each time. The Potency result in assay [6], in assay [7], in [8], in [9], in assay [11] and in [12] was “inactive” throughout. For the same compound, the Potency entry in assay [13], in assay [14], in assay [15] and in assay [16] was “inactive” throughout.
In the case of `Nc1nnc(-c2ccc([N+](=O)[O-])o2)o1`, the Potency result in [1], in assay [2], in assay [3], in assay [19], in assay [17] and in [5] was “inactive” each time. For the same compound, the Potency entry in assay [6], in [12], in assay [13] and in [16] was “inactive” each time. Moreover, the Potency in assay [11] was 54.5 µM (active); in [15], 27.3 µM (active).
`O=C1C(=O)c2ccccc2C(O)=C1C1CCC(c2ccc(Cl)cc2)CC1` (stereo unspecified): the Potency result in assay [1], in [2], in [4], in [19], in [17] and in assay [5] was “inactive” each time. In addition, the Potency entry in assay [18], in assay [12], in assay [13], in assay [14], in assay [15] and in [16] was “inactive” each time. The Potency in assay [11] is 26.6 µM (active).
As for `O=c1[nH]ncc2ccccc12`, the Potency result in assay [1], in [2], in assay [3], in [4], in assay [19] and in assay [17] was “inactive” throughout. The Potency entry in [5], in assay [6], in assay [9], in assay [11], in assay [12] and in assay [13] was “inactive” throughout. Besides, the Potency result in assay [14], in assay [15] and in [16] was “inactive” each time.
For the compound `COc1ccc(OC(=O)N(CC(=O)O)Cc2ccc(OCCc3nc(-c4ccccc4)oc3C)cc2)cc1`, the Potency result in assay [1], in [2], in assay [3], in assay [4], in assay [19] and in assay [17] was “inactive” throughout. Further, the Potency entry in [6], in assay [7], in assay [8], in [9], in assay [12] and in [13] was “inactive” each time. In addition, the Potency entry in assay [14], in assay [15] and in assay [16] was “inactive” each time.
